Screening data as filed in PubChem BioAssay.
MITF primary: human MITF inhibition, primary screen; O75030; AlphaScreen MITF homodimerization, bead proximity signal; inhibition, % at 2.6 µM; 0.91% of 650,000 active; in the data active = inhibition above about 50%
FBW7 activator: activators of human E3 ligase FBW7 | 0.13% of 650,000 active | AID 1259310 | AlphaScreen FBW7–phospho-cyclin E peptide binding, activator screen | normalized activity (activation), % at 26.1 µM | Q969H0; in the data active = normalized activity above about 1.9%;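 also: purified mutant Fbw7 with reduced substrate affinity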
Target sequence (Q969H0 whole entry, looked up): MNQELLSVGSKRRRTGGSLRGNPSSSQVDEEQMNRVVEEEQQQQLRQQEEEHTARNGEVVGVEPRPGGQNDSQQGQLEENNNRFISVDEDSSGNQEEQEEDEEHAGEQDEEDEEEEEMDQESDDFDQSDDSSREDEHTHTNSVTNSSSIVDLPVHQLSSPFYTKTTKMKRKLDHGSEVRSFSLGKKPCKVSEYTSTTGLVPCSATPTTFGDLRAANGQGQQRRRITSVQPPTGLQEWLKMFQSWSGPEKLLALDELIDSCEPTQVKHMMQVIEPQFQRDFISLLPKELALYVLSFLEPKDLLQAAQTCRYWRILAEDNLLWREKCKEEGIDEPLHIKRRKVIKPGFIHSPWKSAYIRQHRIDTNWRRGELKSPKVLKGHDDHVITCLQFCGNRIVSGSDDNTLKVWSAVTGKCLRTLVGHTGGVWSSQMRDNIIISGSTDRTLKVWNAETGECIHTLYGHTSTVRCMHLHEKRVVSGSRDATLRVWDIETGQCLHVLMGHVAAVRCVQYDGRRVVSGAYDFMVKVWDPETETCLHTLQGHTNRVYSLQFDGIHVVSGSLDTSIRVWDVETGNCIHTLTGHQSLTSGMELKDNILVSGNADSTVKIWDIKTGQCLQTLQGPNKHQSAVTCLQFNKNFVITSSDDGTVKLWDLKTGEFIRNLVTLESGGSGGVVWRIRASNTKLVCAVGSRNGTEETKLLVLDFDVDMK
GPR151 ag: human GPR151 activation | AID 1508602 | activation, % at 11.2 µM | PathHunter beta-arrestin GPR151 cells, luminescence | Q8TDV0 | 1% of 650,000 active; in the data active = activation above about 4.9%
TEAD-YAP inh: TEAD-YAP interaction inhibition | AID 1259422 | inhibition, % at 9.12 µM | 1.4% of 640,000 active | HEK-TIYL cells, TEAD-Gal4/YAP UAS-luciferase luminescence; in the data active = inhibition above about 32%
Large screens that a line does not name were inactive. This is a sample that favours compounds with a hit; in the whole collection about 3.5% have one here.

C/C(=N\NC(=O)c1n[nH]c2c1CCC2)c1ccco1	TEAD-YAP inh 52
CCOCCCn1c(=S)[nH]c2cc(C(=O)N3CCN(Cc4ccc5c(c4)OCO5)CC3)ccc2c1=O	TEAD-YAP inh 43
CCOC(=O)c1sc(-c2ccccc2)cc1NC(=O)c1cc2ccccc2cc1OC	none
O=[N+]([O-])c1ccc(N2CCCCC2)cc1NCCc1ccccc1	none
Nc1nc(NCCCN2CCCC2=O)cc(Nc2ccncn2)n1	none
O=C1C2C3C=CC(C3)C2C(=O)N1c1ccc(Cl)cc1O (stereo unspecified)	none
Cc1nc2sc(-c3ccccc3)cc2c2nnc(-c3ccccc3)n12	TEAD-YAP inh 90.8
COc1cc(C2C(C#N)=C(N)N(c3ccc(Br)cc3)C3=C2C(=O)CC(C)(C)C3)cc(OC)c1OC (stereo unspecified)	TEAD-YAP inh 41.1
O=C(COc1ccccc1)N1CCN(c2ccc(Nc3ccncc3)nn2)CC1	FBW7 activator 2.0
CCC(=O)N(C1=C(NC)C(=O)c2ccccc2C1=O)C(C)C	TEAD-YAP inh 85
CCN(c1ccccc1)S(=O)(=O)c1ccc(F)c(C(=O)Nc2cccc(C)c2C)c1	none
CCC(C)Nc1nc2c(c(=O)[nH]c(=O)n2C)n1Cc1cccc(C)c1 (stereo unspecified)	none
O=C1CCC(CCNCc2cccnc2)N1CC1(c2ccccc2)CCOCC1 (stereo unspecified)	none
COc1cc(OC)c(NC(=O)c2sc3nc(C)nc(N(C)c4ccc(C(C)C)cc4)c3c2C)cc1Cl	none
Cc1nn(C)c(C)c1-c1nc(NCCN2CCOCC2)c2ncn(-c3ccsc3)c2n1	TEAD-YAP inh 38.2
CCCN(c1ccc(OCC)cc1)c1ncnc2nc[nH]c12	none
CCOC(=O)C1=[N+]([O-])OC(C(=O)c2ccccc2)C1c1cccc([N+](=O)[O-])c1 (stereo unspecified)	none
CCOC(=O)c1[nH]c2c(c1C)C(=O)CC(c1cccc(OC)c1)C2 (stereo unspecified)	TEAD-YAP inh 44
CC1=NN(c2ccccc2)C(=O)/C1=C/c1ccc(N2CCCC2)o1	TEAD-YAP inh 66
CC(CCCC(C)(C)O)NC(=O)c1cc(COc2ccc3ncccc3c2)on1 (stereo unspecified)	TEAD-YAP inh 33
CC1=Nc2cc(C(=O)NCCCOC(C)C)ccc2Sc2ccccc21	TEAD-YAP inh 38.3
Clc1nc(NC2CCCC2)c2ccccc2n1	TEAD-YAP inh 60
COc1cc(/C=C2\SC(=S)N(CC3CCCO3)C2=O)ccc1O (stereo unspecified)	none
COc1cccc(/C=N/NC(=O)C(=O)N/N=C/c2cccc(OC)c2O)c1O	none
CCOc1ccc(-c2nc(-c3ccccn3)no2)cc1	TEAD-YAP inh 98
COc1cccc(C(C)NC(=O)Nc2cccc(F)c2)c1 (stereo unspecified)	none
O=c1c2ccccc2cnn1-c1ccc(Cl)c(Cl)c1	none
Cc1cccc(NC(=O)c2cnc(N3CCN(c4ccccn4)CC3)c3ccccc23)n1	TEAD-YAP inh 40
CCOc1ccc(NC(=O)CSc2nnc3sc4ccccc4n23)cc1	none
C=CCn1c(SCC(=O)OCC)nc2sc3c(c2c1=O)CCC(C(C)(C)C)C3 (stereo unspecified)	TEAD-YAP inh 38
O=S(=O)(Nc1ccc(O)c(Br)c1)c1ccc(F)cc1	none
Nc1nc2ccccc2n1C(=O)c1ccccc1	TEAD-YAP inh 52.3
Cc1ccc(C(=O)Nc2nc(Cl)c(C#N)s2)cc1	TEAD-YAP inh 70.6
O=[N+]([O-])c1c(Nc2cccc(F)c2)ccc2nonc12	none
COc1ccc2ccccc2c1C(=O)/C=C/c1cccnc1	TEAD-YAP inh 85
CCCCCCc1cnc(-c2ccc(Br)cc2)nc1	none
COc1cccc(C2CC(=O)N3C(=C2C#N)SCC3(O)c2cccc(OC)c2)c1 (stereo unspecified)	TEAD-YAP inh 51.0
Cc1ccc(-n2c(-c3ccc(Cl)cc3)cn3c4c(=O)n(C)c(=O)n(C)c4nc23)cc1Br	none
CCOC(=O)c1c(-c2ccc(C)cc2)csc1NC(=O)CN1CCOCC1	none
CC(=O)Cn1nnc(-c2ccccc2)n1	none
O=C(Nc1ccc(O)cc1C(=O)O)c1ccc([N+](=O)[O-])cc1	MITF primary 51.8
COc1cc(C2C(C#N)=C(N)N(c3ccc(C)cc3)C3=C2C(=O)CCC3)cc(OC)c1OC (stereo unspecified)	TEAD-YAP inh 61
COc1ccccc1NC(=O)N(C1=NCCC1)c1ccccc1	none
Fc1ccc(CNc2ncnc3ccccc23)cc1	TEAD-YAP inh 54.6
COc1cc2nc(-c3ccc(C(=O)NC4CC4)cc3)nc(Nc3ccc(Oc4ccccc4)cc3)c2cc1OC	FBW7 activator 3.7, TEAD-YAP inh 35
Oc1c(Cl)cc(CN2CCCC2)c2cccnc12	MITF primary 113, TEAD-YAP inh 93
Cc1nn(S(=O)(=O)c2ccc([N+](=O)[O-])cc2)c(C)c1Sc1ccc(Cl)cc1	none
Cc1cc(C(=O)Nc2cccc(Br)c2)n[nH]1	none
O=C(Cc1ccccc1F)Nc1ccc2c(c1)CN(C(=O)c1csnn1)CC2	none
Cc1ccc(C(=O)Nc2ccc3c(c2)OCCO3)c(C)c1	TEAD-YAP inh 89
Cn1nc(-c2ccc(Cl)cc2)nc2c(=O)n(C)c(=O)nc1-2	none
O=C(Oc1ccc2oc3ccccc3c2c1)c1ccc(=O)[nH]c1	none
O=C(CCn1cnc2ccccc21)N1CCC(CO)(Cc2ccc(Cl)cc2)CC1	none
CCOc1cc(/C=N/NC(=O)C(=O)N/N=C/c2ccc(O)c(OCC)c2)ccc1O	none
Cc1ccc(-c2nc(-c3ccccn3)no2)cc1[N+](=O)[O-]	TEAD-YAP inh 55
O=C1c2ccc(Oc3cccc([N+](=O)[O-])c3)cc2C(=O)N1c1ccccc1O	none
Cc1cc(OCC(O)CN2C(C)CCCC2C)ccc1Cl (stereo unspecified)	none
CCCCS(=O)(=O)CC(COC(=O)c1ccccc1)S(=O)(=O)CCCC (stereo unspecified)	TEAD-YAP inh 33
O=C(c1ccc(S(=O)(=O)c2ccc(Br)cc2)c([N+](=O)[O-])c1)N1CCCCC1	TEAD-YAP inh 37
Cc1ccc2nc(-c3ccccc3)c(N)n2c1	TEAD-YAP inh 68.5
Cc1c(C(=O)N2CC(C)CC(C)C2)sc2ncnc(N3CCN(c4ccccn4)CC3)c12 (stereo unspecified)	none
COc1ccccc1CN(C)C(=O)c1cccc(I)c1	none
Brc1cccc(Nc2nc3nonc3nc2NCc2ccco2)c1	TEAD-YAP inh 87.1
O=C(O)C(=O)/C(=C\c1ccsc1)c1ccc2ccccc2n1	TEAD-YAP inh 45
Cc1cccc(NC(=O)C2CCCN(S(=O)(=O)c3ccc4c(c3)oc(=O)n4C)C2)c1 (stereo unspecified)	none
COc1ccc(-c2c[n+](CC(=O)c3ccc(Cl)cc3)c3n2CCCCC3)cc1	none
CCOC(=O)c1c(C)sc2c3c([nH]c12)CCCC3	TEAD-YAP inh 62
Cn1cc(C(=O)N2CCN(c3ccccc3Cl)CC2)c2ccccc2c1=O	TEAD-YAP inh 42.8
Fc1ccc(Nc2nccc(-c3cncc(N4CCOCC4)c3)n2)cc1	TEAD-YAP inh 68
CCC(C)CC(=O)N1CCc2c(C(=O)OC)c(OCCc3ccccn3)cc(=O)n2CC1 (stereo unspecified)	none
O=C(CCC1CCCN(CCCn2cccn2)C1)N1CCN(c2ccccn2)CC1 (stereo unspecified)	none
CCOc1ccc(C(=O)n2nc(N)c3cc4cc(OC)ccc4nc32)cc1OCC	TEAD-YAP inh 52
